The values that follow come from PubChem BioAssay.

Calls of active or inactive are those of the source.
Further: test concentration not given here.

The nature of the first assay: JC-1 mitochondrial signal, unstimulated MM1S myeloma – cell-based, JC-1 fluorescence, 24 h, 100 nL compound, profiling panel (AID 1170). The conditions noted are these: MM1S mitochondrial potential, higher = more signal.
Take `COC(=O)[C@H]1COC(c2ccc(OCCCO)cc2)=N1`: the z-score came to 1.23.

In turn, `O=C1[C@H]2[C@H]3[C@H](O)[C@H](O)CC(=NOC[C@@H](O)COCc4ccco4)[C@H]3CC[C@H]2C(=O)N1Cc1ccc2c(c1)OCO2` gave a z-score of -0.635.

`CC[C@@H](c1ccccc1)n1c(=O)n2n(c1=O)[C@H]1[C@H](O)[C@@H]3O[C@@H]3C(=NOCC=C(C)CCC=C(C)C)[C@H]1CC2`: the z-score came to 0.198.

On to `C[C@@H](c1ccccc1)N1C(=O)[C@H]2[C@H]3[C@H](O)[C@H](O)CC(=NOC[C@@H](O)COCc4ccco4)[C@@H]3CC[C@H]2C1=O`, for which the z-score was -0.542.

In turn, `CO[C@H]1O[C@H](CO)[C@@H](OC(=O)Nc2ccc3c(c2)OCO3)[C@H](OC(=O)Nc2ccccc2-c2ccccc2)[C@@H]1OC(=O)Nc1ccccc1-c1ccccc1` came in with a z-score of 0.481.

Molecule `NCCCCCNC(=O)[C@@H]1C[C@@H]2C(=O)N3CCC[C@H]3C(=O)N2[C@@H]1c1cccc(OCCO)c1` yielded a z-score of 0.543.

Molecule `C[C@@H]1C=CCC(=O)OC[C@H](C)C(=O)N2CCC[C@H]2C(=O)OC1` had a z-score of -0.583.

Take `CCCC=C(CCC)[C@@H](NC(=O)c1ccc(-c2ccccc2)cc1)c1ccc(C(=O)OC)cc1`: the z-score is -1.29.

`CCOC(=O)[C@H](Cc1ccccc1)NC(=O)CCC1CC(OC(=O)NCc2ccc3c(c2)OCO3)CC2(CCCC(COC(=O)NCC3CCCCC3)O2)O1` (stereo partly specified) gave a z-score of -0.306.

The molecule `COc1ccc(COC(=O)NN=C2C[C@@H](O)[C@@H](O)[C@@H]3[C@@H]4C(=O)N(c5ccc(F)cc5F)C(=O)[C@@H]4CC[C@@H]23)cc1` displayed a z-score of 0.627.

As to `CC(C)[C@@H](OCc1ccccc1)[C@H](C)C=NO[C@H](C)c1cn([C@H](CO)Cc2ccccc2)nn1`, the z-score was determined as 0.115.

`COC(=O)[C@H](C)NC(=O)CCC1CC(OC(=O)NCc2cccc3ccccc23)CC2(CCCC(COC(=O)NCCc3ccc(Cl)cc3)O2)O1` (stereo partly specified) yielded a z-score of -0.197.

The molecule `COc1ccc(-c2nc3c(c4c2C[C@H](C)OC4)CN(CCC(C)C)CC3)cc1` registered a z-score of -0.685.

`O=C(NN=C1C[C@@H](O)[C@@H](O)[C@@H]2[C@@H]3C(=O)N(c4cccc(Oc5ccccc5)c4)C(=O)[C@@H]3CC[C@H]12)OCc1ccccc1` returned a z-score of -0.0387.

For the molecule `CCOC(=O)CCN1C(=O)[C@H]2[C@H]3[C@H](O)[C@H](O)CC(=NNC(=O)OCc4ccc(OC)cc4)[C@@H]3CC[C@H]2C1=O`, the z-score was -1.1.

`CCN1C(=O)[C@H]2[C@H]3[C@H](O)C=CC(=O)[C@@H]3CC[C@H]2C1=O` gave a z-score of 1.5.

As to `C=C(CCCC)C(=O)CC[C@@H](OC(C)=O)c1cccc(OCCO)c1`, the z-score is -0.238.

Regarding `O=C1C[C@]2(c3ccc([N+](=O)[O-])cc3)C(=O)N(CCN3CCOCC3)c3cc(CO)ccc3[C@H]2N1CC12CC3CC(CC(C3)C1)C2`, the z-score came to 0.0356.

Turning to `[N-]=[N+]=NCc1ccccc1[C@@H]1OC(c2ccc(OCCCO)cc2)=N[C@]1(Cc1ccccc1)C(=O)N1CCOCC1`, the z-score is -1.13.

On to `CC(C)N1CC=CC23O[C@@H]4C=CCCOC(=O)C4[C@H]2C(=O)N(CCCCCCO)[C@@H]3C1=O` (stereo partly specified), for which the z-score is -0.768.

`CCCNC(=O)[C@@H]1c2ccccc2C(=O)N(Cc2ccccc2Cl)[C@H]1c1ccc(CO)cc1` had a z-score of 0.661.

For `CCN1C(=O)[C@H]2[C@H]3[C@H](O)[C@H](O)CC(=NOCc4ccccc4)[C@H]3CC[C@H]2C1=O`, the z-score was determined as 0.515.

Molecule `C[C@H](c1ccccc1)N1C(=O)[C@H]2[C@H]3[C@H](O)[C@H](O)CC(=O)[C@@H]3CC[C@H]2C1=O` came in with a z-score of 0.25.

As for `COC(=O)C1=C(C)[C@@H](O)[C@@H](C)[C@H](c2c(OC)c(OC)c(C)c(OC)c2OC)O1`, the z-score was -0.722.

Molecule `CC(=O)OC[C@H]1O[C@H](CC=NOC[C@@H](C)[C@H](OCc2ccccc2)C(C)C)C=C[C@@H]1OC(C)=O` came in with a z-score of -0.482.

A further assay is described as follows: resazurin metabolic signal in A549 cells – cell-based, resazurin fluorescence, 24 h, PK04 Diversity Set, profiling panel (AID 1171). As to conditions: A549 viability, higher = more signal, called active from +8 up or from −8 down.
As to `COCCCNC(=O)[C@@]1(Sc2ccc(C)cc2)CC(=O)N(Cc2ccccc2)[C@@H]1c1ccc(CO)cc1I`, the z-score was 0.491 (inactive).

Regarding `COC(=O)[C@H](C)NC(=O)CCC1CC(OC(=O)NCCc2ccc(F)cc2)CC2(CCCC(COC(=O)NCC(c3ccccc3)c3ccccc3)O2)O1` (stereo partly specified), the z-score was 3.22 (inactive).

Consider `COc1ccccc1CN1C(=O)c2ccccc2[C@@H](C(=O)NCC(F)(F)F)[C@@H]1c1ccc(CO)cc1`, for which the z-score was 0.633 (inactive).

As to `Cc1cc2c(c(=O)o1)[C@H](O)[C@H]1O[C@H]1C2=O`, the z-score is -0.506 (inactive).

For the molecule `CCN(CC)c1ccc(N2CC=CC34O[C@@H]5/C=C\CCC(C)OC(=O)C5[C@H]3C(=O)N(CCCO)[C@@H]4C2=O)cc1` (stereo partly specified), the z-score is -0.38 (inactive).

With `O=C1O[C@@H](c2ccccc2)[C@@H](c2ccccc2)N2[C@@H](c3ccccc3OCCO)[C@]3(C(=O)Nc4ccc(C#CCCO)cc43)[C@@H](C(=O)O)[C@H]12`, the z-score is -0.0647 (inactive).

With `COc1ccc([Si](C)(C)[C@@H]2[C@@H](CC(=O)N3CCC[C@H]3CO)O[C@]3(C(=O)N(Cc4cccc(N5CCC5=O)c4)c4ccccc43)[C@H]2C)cc1`, the z-score is -1.39 (inactive).

Take `CC(C)(C)N1CC=CC23O[C@@H]4C=CCCOC(=O)C4[C@H]2C(=O)N(CCCCCO)[C@@H]3C1=O` (stereo partly specified): the z-score is 0.0951 (inactive).

On to `COc1cccc([C@@H]2Oc3ccc(Br)cc3C(=O)[C@H]2O)c1`, for which the z-score is -0.269 (inactive).

Take `CO[C@H]1COC(=O)[C@@H]2CCCN2C(=O)CC=C[C@@H](C)[C@H](OC)COC(=O)CC=C[C@@H]1C`: the z-score was 0.287 (inactive).

For `CC(CCN1CCc2nc(-c3ccccc3)c(-c3ccccc3)cc2C1)=NO[C@H](C)c1cn([C@@H]2COC[C@H]2O)nn1`, the z-score was -0.579 (inactive).

As for `COC(=O)[C@H]1COC(c2ccc(OCCCO)cc2)=N1`, the z-score is 0.0759 (inactive).

With `O=C1[C@H]2[C@H]3[C@H](O)[C@H](O)CC(=NOC[C@@H](O)COCc4ccco4)[C@H]3CC[C@H]2C(=O)N1Cc1ccc2c(c1)OCO2`, the z-score was -0.138 (inactive).

`CC[C@@H](c1ccccc1)n1c(=O)n2n(c1=O)[C@H]1[C@H](O)[C@@H]3O[C@@H]3C(=NOCC=C(C)CCC=C(C)C)[C@H]1CC2`: the z-score is -0.0334 (inactive).

As for `C[C@@H](c1ccccc1)N1C(=O)[C@H]2[C@H]3[C@H](O)[C@H](O)CC(=NOC[C@@H](O)COCc4ccco4)[C@@H]3CC[C@H]2C1=O`, the z-score is -0.428 (inactive).

For `CO[C@H]1O[C@H](CO)[C@@H](OC(=O)Nc2ccc3c(c2)OCO3)[C@H](OC(=O)Nc2ccccc2-c2ccccc2)[C@@H]1OC(=O)Nc1ccccc1-c1ccccc1`, the z-score was -1 (inactive).

On to `NCCCCCNC(=O)[C@@H]1C[C@@H]2C(=O)N3CCC[C@H]3C(=O)N2[C@@H]1c1cccc(OCCO)c1`, for which the z-score is 0.142 (inactive).

For the molecule `C[C@@H]1C=CCC(=O)OC[C@H](C)C(=O)N2CCC[C@H]2C(=O)OC1`, the z-score is -0.0059 (inactive).

Turning to `CCCC=C(CCC)[C@@H](NC(=O)c1ccc(-c2ccccc2)cc1)c1ccc(C(=O)OC)cc1`, the z-score was 0.747 (inactive).

Consider `CCOC(=O)[C@H](Cc1ccccc1)NC(=O)CCC1CC(OC(=O)NCc2ccc3c(c2)OCO3)CC2(CCCC(COC(=O)NCC3CCCCC3)O2)O1` (stereo partly specified), for which the z-score is 1.02 (inactive).

As for `COc1ccc(COC(=O)NN=C2C[C@@H](O)[C@@H](O)[C@@H]3[C@@H]4C(=O)N(c5ccc(F)cc5F)C(=O)[C@@H]4CC[C@@H]23)cc1`, the z-score is 0.909 (inactive).

With `CC(C)[C@@H](OCc1ccccc1)[C@H](C)C=NO[C@H](C)c1cn([C@H](CO)Cc2ccccc2)nn1`, the z-score is -1.02 (inactive).

In the case of `COC(=O)[C@H](C)NC(=O)CCC1CC(OC(=O)NCc2cccc3ccccc23)CC2(CCCC(COC(=O)NCCc3ccc(Cl)cc3)O2)O1` (stereo partly specified), the z-score was 0.871 (inactive).

With `COc1ccc(-c2nc3c(c4c2C[C@H](C)OC4)CN(CCC(C)C)CC3)cc1`, the z-score is -0.0598 (inactive).

Take `O=C(NN=C1C[C@@H](O)[C@@H](O)[C@@H]2[C@@H]3C(=O)N(c4cccc(Oc5ccccc5)c4)C(=O)[C@@H]3CC[C@H]12)OCc1ccccc1`: the z-score is -0.103 (inactive).

Consider `CCOC(=O)CCN1C(=O)[C@H]2[C@H]3[C@H](O)[C@H](O)CC(=NNC(=O)OCc4ccc(OC)cc4)[C@@H]3CC[C@H]2C1=O`, for which the z-score is -0.807 (inactive).

As to `CCN1C(=O)[C@H]2[C@H]3[C@H](O)C=CC(=O)[C@@H]3CC[C@H]2C1=O`, the z-score was 0.459 (inactive).

Take `C=C(CCCC)C(=O)CC[C@@H](OC(C)=O)c1cccc(OCCO)c1`: the z-score was -0.713 (inactive).

As to `O=C1C[C@]2(c3ccc([N+](=O)[O-])cc3)C(=O)N(CCN3CCOCC3)c3cc(CO)ccc3[C@H]2N1CC12CC3CC(CC(C3)C1)C2`, the z-score is 0.723 (inactive).

Turning to `[N-]=[N+]=NCc1ccccc1[C@@H]1OC(c2ccc(OCCCO)cc2)=N[C@]1(Cc1ccccc1)C(=O)N1CCOCC1`, the z-score is -1.14 (inactive).

Regarding `CC(C)N1CC=CC23O[C@@H]4C=CCCOC(=O)C4[C@H]2C(=O)N(CCCCCCO)[C@@H]3C1=O` (stereo partly specified), the z-score is 0.711 (inactive).

On to `CCCNC(=O)[C@@H]1c2ccccc2C(=O)N(Cc2ccccc2Cl)[C@H]1c1ccc(CO)cc1`, for which the z-score was 2.06 (inactive).

Consider `CCN1C(=O)[C@H]2[C@H]3[C@H](O)[C@H](O)CC(=NOCc4ccccc4)[C@H]3CC[C@H]2C1=O`, for which the z-score was -0.0275 (inactive).

`C[C@H](c1ccccc1)N1C(=O)[C@H]2[C@H]3[C@H](O)[C@H](O)CC(=O)[C@@H]3CC[C@H]2C1=O`: the z-score was -0.164 (inactive).

Consider `COC(=O)C1=C(C)[C@@H](O)[C@@H](C)[C@H](c2c(OC)c(OC)c(C)c(OC)c2OC)O1`, for which the z-score is -0.345 (inactive).

As to `CC(=O)OC[C@H]1O[C@H](CC=NOC[C@@H](C)[C@H](OCc2ccccc2)C(C)C)C=C[C@@H]1OC(C)=O`, the z-score was 0.286 (inactive).
